Experimental data as given in PubChem BioAssay AID1781 (National Center for Advancing Translational Sciences (NCATS), 2009).
Inconclusive results are not listed. The source made the active and inactive calls. The call rests on the fitted dose curve; in most records, active means well fitted curve in the direction sought with a large enough effect; inconclusive means small, poorly fitted or top-dose-only effect, or effect the other way, or another doubt; inactive means no such curve, though single readings can be large or run the other way.

biological target: Pyruvate kinase PKLR (Homo sapiens) (UniProt P30613); experiment: Confirmation Concentration-Response Assay for Activators of Human Liver Pyruvate Kinase; conditions: purified hPK-L, Kinase-Glo ATP luminescence, 1 h; series mostly up to 57.5 µM; activity change, positive = activation: at the top concentration
Description: Confirmatory assay NIH Chemical Genomics Center [NCGC] Matthew G. Vander Heiden, M.D., Ph.D. [Harvard Medical School, 77 Avenue Louis Pasteur, Boston, MA 02115] NCGC Assay Overview: Human pyruvate kinase liver (hPK-L) enzyme was supplied as a highly purified (>95% pure) preparation from Harvard Medical School and assayed for its ability to generate ATP from ADP using phosphoenolpyruvate (PEP) as a substrate. ATP generation was detected in a coupled reaction by luciferase-mediated luminescence, an ATP-dependent process. Pyruvate kinase substrates, PEP and ADP, were present in the assay at Km and approximately 10-fold below Km respectively. The enzyme was assayed at an intermediate level of activity to screen for both inhibitors and activators.
NCGC Assay Protocol Summary for L-isoform: Three uL of substrate mix (at r.t.) in assay buffer (50 mM Imidazole pH7.2, 50 mM KCl, 7 mM MgCl2, 0.01% Tween 20, 0.05% BSA) was dispensed into white solid bottom 1,536 well microtiter plates so that the final concentrations of substrates in the assay were 0.1 mM ADP and 0.5 mM PEP. 23 nL of compound were delivered by a pin tool and 1 uL of enzyme mix (final concentration of 0.1 nM) in assay buffer (4 degree Celsius) was added. Plates were incubated at room temperature for 1 hour. Two uL of detection mix (Kinase-Glo, Promega; at 4 degree Celsius protected from light) was added and luminescence read by a ViewLux (Perkin Elmer) at 1 second exposure/plate. Data were normalized to the uninhibited (row 31). Additionally, a no enzyme and 5-fold enzyme control was dispensed in row 32, split equally between the two conditions.

Pyruvate kinase PKLR (Homo sapiens), sequence (P30613 whole entry, looked up): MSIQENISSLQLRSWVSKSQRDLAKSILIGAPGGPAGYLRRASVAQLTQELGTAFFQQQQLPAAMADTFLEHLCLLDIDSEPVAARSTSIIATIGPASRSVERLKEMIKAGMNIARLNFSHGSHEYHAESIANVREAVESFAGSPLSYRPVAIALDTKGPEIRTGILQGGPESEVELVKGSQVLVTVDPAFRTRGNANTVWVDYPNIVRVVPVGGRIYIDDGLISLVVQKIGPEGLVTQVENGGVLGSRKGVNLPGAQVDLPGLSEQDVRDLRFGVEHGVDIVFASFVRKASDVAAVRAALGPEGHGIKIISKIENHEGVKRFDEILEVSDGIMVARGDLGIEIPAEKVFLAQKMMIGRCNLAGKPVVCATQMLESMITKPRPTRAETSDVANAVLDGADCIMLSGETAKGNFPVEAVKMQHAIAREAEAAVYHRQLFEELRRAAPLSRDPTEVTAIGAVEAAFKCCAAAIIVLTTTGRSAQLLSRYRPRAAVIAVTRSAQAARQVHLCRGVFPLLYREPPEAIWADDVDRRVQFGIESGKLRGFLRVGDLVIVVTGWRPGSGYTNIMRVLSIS

outcome, inactive:
CC1(C)CCc2cc(S(=O)(=O)N3CCN(S(=O)(=O)c4c(F)cccc4F)CC3)ccc2O1

Activity change, positive = activation, inactive:
CCCc1cc(F)c(S(=O)(=O)N2CCN(S(=O)(=O)c3ccc4c(c3)OCCO4)CC2)cc1F -1.3%
Cc1cc2c(s1)c1cnn(Cc3ccc(C(F)(F)F)cc3F)c(=O)c1n2C 3.86%
CC(=O)Nc1cc2c(s1)c1cnn(Cc3ccccc3F)c(=O)c1n2C 0.724%
Cc1cc2c(s1)c1cnn(Cc3ccc(F)c(F)c3F)c(=O)c1n2C -3.47%
Cc1cc2c(s1)c1cnn(Cc3ccc(C(F)(F)F)cc3)c(=O)c1n2C 1.53%
COc1ccc(Cn2ncc3c4sc(C)cc4n(C)c3c2=O)cc1F 2.87%
CCc1cc2c(s1)c1cnn(Cc3ccccc3F)c(=O)c1n2C -3.21%
COc1ccc(S(=O)(=O)N2CCN(S(=O)(=O)c3ccc4c(c3)OCCO4)CC2)cc1 -17.8%
Cc1cc2c(s1)c1cnn(Cc3cccc(Cn4ncc5c6sc(C)cc6n(C)c5c4=O)c3F)c(=O)c1n2C 1.6%
O=S(=O)(c1ccc2c(c1)OCCO2)N1CCN(S(=O)(=O)c2ccc3c(c2)OCCO3)CC1 10.6%
O=S(=O)(NC1CCC(NS(=O)(=O)c2c(F)cccc2F)CC1)c1ccc2c(c1)OCCO2 (stereo not given) 12.3%
Cc1cc2c(s1)c1cnn(Cc3ccc(Cl)cc3)c(=O)c1n2C -5.43%
O=S(=O)(NCCNS(=O)(=O)c1c(F)cccc1F)c1ccc2c(c1)OCCO2 13.3%
Cn1c2cc(CO)sc2c2cnn(Cc3ccccc3F)c(=O)c21 10.3%
Cc1cc2c(s1)c1cnn(Cc3cccc(F)c3F)c(=O)c1n2C -7.7%
O=S(=O)(NCCCCCNS(=O)(=O)c1c(F)cccc1F)c1ccc2c(c1)OCCO2 11.1%
O=C(CN1C(=O)N/C(=C\c2cccn2-c2cccc(C(=O)O)c2)C1=O)Nc1ccccc1F -8.34%
Cc1ccc(Cn2ncc3c4sc(C)cc4n(C)c3c2=O)cc1 3.18%
N#Cc1ccc(S(=O)(=O)N2CCN(S(=O)(=O)c3ccc4c(c3)OCCO4)CC2)cc1 1.16%
Cc1nc2ccc(S(=O)(=O)N3CCN(S(=O)(=O)c4c(F)cccc4F)CC3)cc2s1 6.42%
Cc1cc2c(s1)c1c(C)nn(Cc3ccccc3F)c(=O)c1n2C 9.29%
CC(O)c1cc2c(s1)c1cnn(Cc3ccccc3F)c(=O)c1n2C (stereo not given) 9.11%
O=S(=O)(c1ccc2ccccc2c1)N1CCN(S(=O)(=O)c2c(F)cccc2F)CC1 4.29%
Cc1cc2c(s1)c1cnn(Cc3c(F)cccc3Cl)c(=O)c1n2C 1.54%
O=S(=O)(c1ccc2c(c1)OCO2)N1CCN(S(=O)(=O)c2c(F)cccc2F)CC1 -0.662%
CCCCCn1ncc2c3sc(C)cc3n(C)c2c1=O 1.95%
COC(=O)c1cc2c(s1)c1cnn(Cc3ccccc3F)c(=O)c1n2C 6.65% [at 28.7 µM]
Cc1cc2c(s1)c1cnn(Cc3cccc(F)c3)c(=O)c1n2C 2.55%
COc1ccc(Cn2ncc3c4sc(C)cc4n(C)c3c2=O)cc1 3.19%
Cc1cc2c(s1)c1cnn(Cc3c(F)c(F)cc(F)c3F)c(=O)c1n2C 1.25%
O=S(=O)(c1c(F)cccc1F)N1CCN(S(=O)(=O)c2c(F)cccc2F)CC1 -1.23%
Cc1cc2c(s1)c1cnn(Cc3ccc(C)c(F)c3F)c(=O)c1n2C 5.3%
Cc1cc2c(s1)c1cnn(Cc3ccc(F)cc3)c(=O)c1n2C 1.34%
O=C(c1c(F)cccc1F)N1CCN(S(=O)(=O)c2ccc3c(c2)OCCO3)CC1 -1.57%
